Screens: PubChem BioAssay, several laboratories
LANA-H2B inh: blockers of LANA interaction with H2A/H2B – biochemical, FP readout, HTS, primary screen; Protein LANA1 (Human herpesvirus 8 type P (isolate GK18)), Q9QR71; cell-free LANA-H2A/H2B peptide, fluorescence polarization; inhibition, % (test concentration not listed); 320,000 tested, 0.6% active; AID 2629, 2010; in the data active = inhibition mostly above about 10%, no sharp cut-off; inactive = mostly below about 6.7%
RTF Ca sens inh: cardiac RTF calcium sensitivity inhibitors, primary screen, biochemical, IANBD-TnC fluorescence, EC70 calcium. IANBD-labeled cardiac RTF, Ca2+ fluorescence. inhibition, % at 7.15 µM. 340,000 tested, 0.12% active. Troponin I, cardiac muscle (Homo sapiens) + Troponin T, cardiac muscle (Homo sapiens) + …;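 active = inhibition above the mean inhibition of all tested compounds plus 3 SD, cut at about 17% in these data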;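 also: assay run at fixed EC70 calcium of 1.6 mM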
Keap1 Nrf2 FP: Keap1-Nrf2 protein-protein interaction inhibitors, primary screen, biochemical, fluorescence polarization, single point; Keap1 Kelch-Nrf2 peptide fluorescence polarization, 1536-well; inhibition, % at 9.4 µM; 340,000 tested, 0.15% active; Kelch-like ECH-associated protein 1 (Homo sapiens), Q14145; AID 504523, 2011; in the data active = inhibition above about 12%;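 also: human Keap1 Kelch domain with fluorescein labeled Nrf2 9mer peptide probe; higher means more block of Keap1 binding to Nrf2 peptide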
Target sequence (Q14145 whole entry, looked up, the tested form may be a part): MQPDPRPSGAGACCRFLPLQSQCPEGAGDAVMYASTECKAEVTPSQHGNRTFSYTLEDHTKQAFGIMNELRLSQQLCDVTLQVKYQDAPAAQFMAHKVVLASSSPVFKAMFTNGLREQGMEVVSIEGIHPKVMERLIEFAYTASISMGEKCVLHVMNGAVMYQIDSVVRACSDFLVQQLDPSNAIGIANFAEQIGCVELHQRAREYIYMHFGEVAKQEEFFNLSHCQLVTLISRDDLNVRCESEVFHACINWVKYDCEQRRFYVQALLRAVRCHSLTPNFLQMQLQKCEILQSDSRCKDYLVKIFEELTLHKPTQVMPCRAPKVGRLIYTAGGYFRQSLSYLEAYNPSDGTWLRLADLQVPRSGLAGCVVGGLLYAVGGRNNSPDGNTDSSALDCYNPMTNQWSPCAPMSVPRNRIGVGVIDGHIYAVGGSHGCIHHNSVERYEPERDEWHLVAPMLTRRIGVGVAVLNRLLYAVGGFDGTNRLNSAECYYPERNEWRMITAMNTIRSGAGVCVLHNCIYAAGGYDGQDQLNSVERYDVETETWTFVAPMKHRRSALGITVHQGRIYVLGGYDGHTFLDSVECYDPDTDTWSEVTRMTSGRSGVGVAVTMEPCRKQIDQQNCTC
RTF Ca sens act: cardiac RTF calcium sensitivity activators, primary screen, biochemical, IANBD-TnC fluorescence, EC20 calcium | AID 493008, 2010 | 340,000 tested, 0.24% active | Troponin I, cardiac muscle (Homo sapiens) + Troponin T, cardiac muscle (Homo sapiens) + … | IANBD-labeled TnC RTF fluorescence at EC20 calcium; 0% EC20 calcium, 100% full calcium | activation, % at 7.2 µM;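 active = activation above the mean over all tested compounds plus 3 SD, cut at about 30% in these data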;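 also: rise in fluorescence read as greater calcium sensitivity of cardiac thin filaments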
C-LANA FP: inhibitors of KSHV C-LANA binding to DNA, primary screen, biochemical, fluorescence polarization, FAM-LBS DNA, MBP-C-LANA, single point. AID 504423, 2011. inhibition, % at 9 µM. 340,000 tested, 0.078% active. Kaposi's sarcoma herpesvirus LANA C-terminal domain (residues 932-1162) DNA binding;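 active = highest replicate inhibition at or above 60% at 9 µM, even if other replicates fall short; inactive = all replicates below 60% inhibition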
Each line names hits and unclear results; the compound was inactive in the other large screens. Shown are actives, neighbours in structure and some others; about 0.99% of the full set was active somewhere.

Cc1sc(NC(=O)CN2C(=O)NC3(CCCC3)C2=O)nc1-c1ccc(F)cc1	none
C=CCN1C(=O)c2cccc3c(N4CCCCC4)ccc(c23)C1=O	RTF Ca sens act 74
CCOC(=O)C1Nc2ccc(C(F)(F)F)cc2C2c3ccccc3CC12 (stereo unspecified)	none
Oc1cc2c(cc1O)[C@H]1c3ccc(O)c(O)c3OC[C@@]1(O)C2	none
CCCCN(C(=O)C(C)N1C(=O)c2ccccc2C1=O)c1c(N)n(CC(C)C)c(=O)[nH]c1=O (stereo unspecified)	LANA-H2B inh 14
O=C1C(=Cc2cccn2-c2ccc(O)cc2)C(=O)c2ccccc21	none
Cc1nc(NC(=O)COC(=O)C(C)NC(=O)c2ccccc2)c(Cl)cc1Cl (stereo unspecified)	none
Cc1csc(NC(=O)CCCc2cccs2)n1	LANA-H2B inh 181
COc1ccc(CC(=O)Nc2ccc(C)cc2O)cc1S(=O)(=O)N1CCOCC1	none
COc1ccccc1N1CCN(C(=O)c2cc3cc(C)ccc3[nH]2)CC1	LANA-H2B inh 15
COCCCNc1c2c3c(cccc3[nH]c1=O)C(=O)c1ccccc1-2	LANA-H2B inh 123, Keap1 Nrf2 FP 167, RTF Ca sens act active, C-LANA FP 184
Cc1cccc(Oc2ccccc2NC(=O)C2=COCCO2)c1	LANA-H2B inh active
C[C@H](CO)N1C[C@H](C)[C@@H](CN(C)Cc2ccc(Cl)c(Cl)c2)Oc2c(NC(=O)C3CC3)cccc2C1=O	none
CC(C)(C)C(=O)Nc1ccnn1C1CCN(C(=O)c2ccc(Cl)cc2F)CC1	LANA-H2B inh 25.7
COc1ccc(-n2c(C)ccc2-c2ccccc2)cn1	LANA-H2B inh 79, Keap1 Nrf2 FP inconclusive
O=C(O)c1cccc(Cn2c(Cl)c(/C=N/NC(=O)c3ccccc3O)sc2=O)c1	LANA-H2B inh 15
C/C(=N\NC(=O)c1cc2c(s1)CCC(C)C2)c1ccc[nH]1 (stereo unspecified)	RTF Ca sens act 36.9
CCN(CC)c1ccc2cc(-c3nc4ccccc4[nH]3)c(=O)oc2c1	LANA-H2B inh 26.9, RTF Ca sens act active
N#C/C(=C\c1ccc(N2CCOCC2)o1)c1nc2ccccc2[nH]1	RTF Ca sens act 258.6 (no result: LANA-H2B inh)
O=[N+]([O-])c1cnc(Sc2ccncn2)s1	none
Cc1ccccc1/C=C1\Oc2ccccc2C1=O	LANA-H2B inh 56.6
CCc1ccc(Nc2n[n+](-c3ccccc3)c(-c3ccc(N(CC)CC)cc3)s2)cc1	RTF Ca sens act 33
Cc1ccc(S(=O)(=O)NC23CC4CC(CC(C4)C2)C3)cc1	none
COCc1nc2ccccc2n1CCCOc1ccccc1	none
CN1/C(=C/C=C(C#N)C#N)C(C)(C)c2ccccc21	C-LANA FP 150
COc1ccc(CCNC(=O)C(=O)NCC2CCCO2)cc1OC (stereo unspecified)	LANA-H2B inh 40.6
COc1cc(C(=O)NNC(=O)NC2CCCCC2)cc(OC)c1OC	LANA-H2B inh 14
O=C1NC2=C(C(=O)CCC2)C(c2ccccc2Cl)N1 (stereo unspecified)	none
COc1ccc(OC)c(NC(=O)COc2coc(CN3CCCc4ccccc43)cc2=O)c1	none
COc1ccc(CN2CCSCC2)cc1C	none
Cc1cccc(NC(=O)C(=O)NCC2CCCO2)c1 (stereo unspecified)	none
COc1cc(S(=O)(=O)NC2CCSc3ccccc32)ccc1NC(C)=O (stereo unspecified)	none
CCOC(=O)C1=C(COC(=O)/C=C/c2cccc(Br)c2)NC(=O)NC1C (stereo unspecified)	none
CN1CCN(C(=O)CN(C)S(=O)(=O)c2ccc3ccccc3c2)CC1	none (no result: RTF Ca sens inh, RTF Ca sens act)
COc1ccc(CCNC(=O)c2ccc(CS(=O)(=O)c3ccc(C)cc3)o2)cc1OC	none
CCOc1cccnc1Sc1ccccc1	none
Nc1nnnn1/N=C/c1cc(Cl)cc(Cl)c1O	RTF Ca sens act 32
C=CCOc1ccc(CNc2nn[nH]n2)cc1OC	none
N#C/C(=C\c1ccc(-c2ccc(C(=O)O)cc2)o1)c1nc2ccccc2[nH]1	RTF Ca sens act 54.4 (no result: LANA-H2B inh)
COc1cc2c(cc1[N+](=O)[O-])-c1ccccc1C2	RTF Ca sens act 125 (no result: LANA-H2B inh)
CC12CCCC(C(C#N)C(N)=O)(C1)NC(=O)C2C#N (stereo unspecified)	none (no result: LANA-H2B inh)
CS(=O)(=O)Nc1nc2n(n1)C(c1ccccc1)C=C(c1ccc(Br)cc1)N2 (stereo unspecified)	Keap1 Nrf2 FP 35, RTF Ca sens act 82, C-LANA FP 74
CCn1cc(CCC(=O)NCc2cccc(OC)c2OC)c2ccccc21	none
COc1ccc2c(c1OC)C(=O)N1C2SC[C@H]1C(=O)NC1CC1 (stereo partly specified)	none
CC(Sc1nc2ccccc2[nH]1)C(=O)Nc1ccccc1F (stereo unspecified)	LANA-H2B inh 13
COc1ccc(CCNC(=O)c2ccc(CS(=O)(=O)c3ccc(Cl)cc3)o2)cc1OC	LANA-H2B inh 27
O=c1c(C(c2ccccc2)c2c(O)sc3ccccc3c2=O)c(O)sc2ccccc12	LANA-H2B inh 11
CN(C)S(=O)(=O)c1cccc(NC(=O)COc2ccc(C(=O)c3ccccc3)cc2)c1	none
O=c1c2c(-c3cccc([N+](=O)[O-])c3)ccnc2[nH]n1-c1ccccc1	none
CN(CC(=O)N1CCCC1)S(=O)(=O)c1ccc2ccccc2c1	LANA-H2B inh 17.3
C=CCc1cc(C=Nc2ccc(N3CCOCC3)cc2)cc(OCC)c1O	none (no result: LANA-H2B inh)
Cc1c(C(=O)O)sc2nc3n(c(=O)c12)CCC(C)CC3 (stereo unspecified)	LANA-H2B inh 20
CC(=O)N1CCc2cc(S(=O)(=O)NCCCOC(C)C)ccc21	none
Cc1cccn2c(=O)c3cc(C(=O)NC4CCCC4)c(=N)n(CCc4ccccc4)c3nc12	LANA-H2B inh 14.3
COc1cccc(/C=C2\SC(=S)N(C(C)C(=O)NC3C=CS(=O)(=O)C3)C2=O)c1 (stereo unspecified)	LANA-H2B inh 28
N#Cc1c(NC(=O)c2cnccn2)sc2c1CCCC2	LANA-H2B inh 19
CCc1ccccc1NC(=O)CNC(=O)CNC(=O)Cc1ccccc1	none (no result: LANA-H2B inh)
COC(=O)c1ccccc1SCc1csc(C)n1	none
CCOC(=O)N1CCC(NC(=O)c2cc(S(=O)(=O)N3CCOCC3)ccc2F)CC1	none
COc1cccc(Oc2ccc(C(F)(F)F)cc2NC(=O)C2=COCCO2)c1	none
Cc1ccccc1Cn1ccc(NC(=O)c2cnn3c2NC(c2ccccc2)CC3C(F)(F)F)n1 (stereo unspecified)	LANA-H2B inh active
CN(C)c1ccc(-c2sc(Nc3ccccc3)n[n+]2-c2ccc(F)cc2)cc1	none
